Test results as given in publication PMC13494018.
A number with no mark means an inactive call. How the calls were made is not given here.

biological target: VTCN1, Q7Z7D3
Sequence (Q7Z7D3 whole entry): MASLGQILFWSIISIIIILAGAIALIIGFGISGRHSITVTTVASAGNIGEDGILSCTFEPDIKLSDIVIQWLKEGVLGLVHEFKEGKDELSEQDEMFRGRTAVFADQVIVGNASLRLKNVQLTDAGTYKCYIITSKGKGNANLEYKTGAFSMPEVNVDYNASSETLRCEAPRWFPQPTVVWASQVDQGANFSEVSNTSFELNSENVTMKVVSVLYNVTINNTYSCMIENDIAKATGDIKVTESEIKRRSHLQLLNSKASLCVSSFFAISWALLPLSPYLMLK

Binder	binding in a display sort
design_376_bf9d4634-8475-4fdb-a175-1db49a23bdcd_1019_dldesign_0_cycle1_af2pred (protein) ILKEFAKLVSEAIKKATKADGLNGADIVWKEAEKSFKEVKEALKKGEEEAKKALEKAKERLEKAVEEAKKRGEA	not found
design_376_bf9d4634-8475-4fdb-a175-1db49a23bdcd_1182_dldesign_0_cycle1_af2pred (protein) EEEEKQKVKEEAAKNVEEAVEAAGELIAKHPELREKAYKLRKEAIRLSQEAGKAAEKDLEEGKKYLEESKEKVKEIKKLAEE	not found
design_376_bf9d4634-8475-4fdb-a175-1db49a23bdcd_1609_dldesign_0_cycle1_af2pred (protein) AKEEARELAEKAYEAAKSTSEDLREDVEKDGIGPKAVKSISDNMIEWIEKVHEEVKVDEEAHKIAEEAIKYAKEEGEKNIELAKKR	not found
design_376_bf9d4634-8475-4fdb-a175-1db49a23bdcd_888_dldesign_0_cycle1_af2pred (protein) GVVEKAKKISEAVRAEHKAKATTKLAKADPSQAAAAKAAAEEAKKAAEKAEEADKETAKAAKAAGKEAEAAAKA	not found
design_376_bf9d4634-8475-4fdb-a175-1db49a23bdcd_1294_dldesign_0_cycle1_af2pred (protein) SVKENTKEAAKKLEEKYGAEFAKIGPEYAAKMAAAAKEAAKKPTSADAIILMRDAYDELKKEADAALAAA	not found
design_376_bf9d4634-8475-4fdb-a175-1db49a23bdcd_1417_dldesign_0_cycle1_af2pred (protein) MEEDEKKVEEVKKRGKEVAEKAKKSTPEEAEELRKEFTRYAAEVGGKASPEARNKIQEIRAEANGEIALAIIKKK	not found
design_376_bf9d4634-8475-4fdb-a175-1db49a23bdcd_1020_dldesign_0_cycle1_af2pred (protein) MGKKIHDVVKKAAEEARKAAEKAGADGELVRKAAYTAGWYYIAGDEEEAKKIVELAKKAEPKFAKTVEELMKKALEAAKKALEE	not found
design_376_bf9d4634-8475-4fdb-a175-1db49a23bdcd_737_dldesign_0_cycle1_af2pred (protein) MAREKQIKLYGESLLEIAIESAVAAIKKYEDAYKIIKELSEKRAKKAEEAGDKEMGEKIKKIGKEIAELAEKDKEKALEYAKKL	not found
design_376_bf9d4634-8475-4fdb-a175-1db49a23bdcd_1330_dldesign_0_cycle1_af2pred (protein) AVEEKLKEYTKKAEEYIEKLEKLDPEKAKELRKELEEAKKLTPEEALKKVKEIAAKASEAYYQAKAEEDAKK	not found
design_376_bf9d4634-8475-4fdb-a175-1db49a23bdcd_1228_dldesign_0_cycle1_af2pred (protein) DAALKALATKLQEEGLAWADKAYEAMQIIDPKEAPKVASDILRDFARANKLYAEDPAKGAAALAAARAKVEAIVALAKKVS	not found
design_376_bf9d4634-8475-4fdb-a175-1db49a23bdcd_661_dldesign_0_cycle1_af2pred (protein) SENIKKLSDARNEAIKYLREAVKLAGEEIKEEAAKAIELIGDLEKIPEALEEIEKAIKLAEKVENAEEVKKLLKKAKESAEEALKLS	not found
design_376_bf9d4634-8475-4fdb-a175-1db49a23bdcd_1727_dldesign_0_cycle1_af2pred (protein) STEEAIKKALEMAEKIAKATPETGAEATKIRDELLEYIAEFAEKGTVEGTKAVAEALREQAEKASPEAAKSLRAAARFAEALAKAKA	not found
design_376_bf9d4634-8475-4fdb-a175-1db49a23bdcd_1567_dldesign_0_cycle1_af2pred (protein) SAEEEIKKKAKELEKAGAAALFELADASKEEAPKYAAKIDKAIADLKALGKAATPELGKELFAKADKLQATRDRIMEDIES	not found
design_376_bf9d4634-8475-4fdb-a175-1db49a23bdcd_1192_dldesign_0_cycle1_af2pred (protein) GTEKTKKISDHLRKAVSAAKKAVAIAKKAGIGEEMQKTFSELRDAVVDGDLEKAKEYAKKLLELGKKVPEAYEYAKEAAEEALKAVE	not found
design_376_bf9d4634-8475-4fdb-a175-1db49a23bdcd_746_dldesign_0_cycle1_af2pred (protein) MEKAEEMGERLIEAVKESPEKAREVAEEMVRRAKEGDVEEAAAIAQAVAEAYAVAVKENKEAAEIVREALREVQEIGRKKR	not found
design_376_bf9d4634-8475-4fdb-a175-1db49a23bdcd_800_dldesign_0_cycle1_af2pred (protein) AKAELEKLKKEAAKHRQEMYFYGKASAKLGPKYKAEYEEHYAKALEAAKKIKELDPEEGKKYEEIVLKTKKRLEKEL	not found
design_376_bf9d4634-8475-4fdb-a175-1db49a23bdcd_869_dldesign_0_cycle1_af2pred (protein) REAALAAGAARLEAALAASPAAPAAAAALRAALEAGADAADVILAVQDVLAEAGAAKEDLSAAAKAAAEAVRLYS	not found
design_376_bf9d4634-8475-4fdb-a175-1db49a23bdcd_1125_dldesign_0_cycle1_af2pred (protein) VEEAAKKAKEKVKEVAEKATKEAPETADIAKALAENAEKKIDELAKKGAPKEALEKAAEKAIKTIKAVKKSALELK	not found
design_376_bf9d4634-8475-4fdb-a175-1db49a23bdcd_1553_dldesign_0_cycle1_af2pred (protein) HEEAEKAIEKAKEYFKELVKELEKLDPKAGAKMKELAEKGKKVLERMKEYSPEDVKETAESIMKGAEKEFEKLKKEAEA	not found
